# Data taken from PubChem BioAssay (NCATS).
# Inconclusive results are not listed. Calls of active or inactive are those of the source. Calls follow the shape of the dose curve; as a rule, active = well fitted curve in the direction sought with a large enough effect; inconclusive = small, poorly fitted or top-dose-only effect, or another doubt; inactive = no such curve, though single readings can be large; an effect the other way counts as inactive or inconclusive. Numbered stars: 1 amine (or outer) side, 2 acyl side, 3 side chain; on linkers, the order of the positions; unused ones are H or OH. Bridge positions count the residues as written; N and C are the ends. Square brackets hold non-standard residues; d marks the D form. Peptide text beside a SMILES is read from it. I, II: the chains in the order shown. Actinocin(9to1) = Cc1c2oc3c(C)ccc(C(=O)[*:1])c3nc-2c(C(=O)[*:2])c(N)c1=O; NMeV = CN[C@H](C(=O)O)C(C)C; Sar = CNCC(=O)O
# Experiment: MultiTox-Fluor Cytotoxicity Assay - LYMP1-002 - Live Cells (AID 955); as to viability change, negative = cytotoxic: % is scaled to controls: 0 for no effect and ±100 for the full control effect
# Settings: LYMP1-002 lymphoblastoid live-cell protease fluorescence viability; series mostly up to 46.1 µM; viability change, negative = cytotoxic: at the top concentration
# Method in brief: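 After 16 h compound exposure at 37 C, live LYMP1-002 lymphoblastoid cells (2500/well) were quantified by cleavage of cell-permeant GF-AFC substrate, read at 405/510 nm after 60 min. Concentration-response fitted with Hill equation for AC50.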
# Potency is read from the fitted curve at half-maximal effect.
Structure (SMILES),"viability change, negative = cytotoxic",Potency
CC(=O)O[C@]1(C(C)=O)CC[C@H]2[C@@H]3C[C@H](C)C4=CC(=O)CC[C@]4(C)[C@H]3CC[C@@]21C,-5.47% (inactive),–
C[C@]12CC[C@@H]3c4ccc(O)cc4CC[C@H]3[C@@H]1CC[C@@H]2O,-1.7% (inactive),–
CC(O)C(=O)O (configuration not stated),1.09% (inactive),–
COc1cccc2c1C(=O)c1c(O)c3c(c(O)c1C2=O)C[C@@](O)(C(=O)CO)C[C@@H]3O[C@H]1C[C@H](N)[C@H](O)[C@H](C)O1,–,5010 nM (active)
O=C(O)CCCCC(=O)O,3.99% (inactive),–
COc1cccc2c1C(=O)c1c(O)c3c(c(O)c1C2=O)C[C@@](O)(C(C)=O)C[C@@H]3O[C@H]1C[C@H](N)[C@H](O)[C@H](C)O1,–,3980 nM (active)

# Experiment: MultiTox-Fluor Cytotoxicity Assay - LYMP1-002 - Dead Cells (AID 960); also: nearly all actives have a fitted effect of over 60% in size;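 as to cytotoxicity (dead cells): 0% = DMSO and 100% = tetraoctylammonium bromide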
# Settings: LYMP1-002 lymphoblastoid cells, dead-cell protease fluorescence; series mostly up to 46.1 µM; cytotoxicity (dead cells): at the top concentration
# Method in brief: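 Dead-cell fluorescence (Ex/Em 485/520) after 16 h compound exposure at 37 C of LYMP1-002 lymphoblastoid cells in complete medium; AC50 by Hill equation, with data scaled between DMSO and 15 uM tetraoctylammonium bromide.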
Structure (SMILES),cytotoxicity (dead cells),Potency
CC(=O)O[C@]1(C(C)=O)CC[C@H]2[C@@H]3C[C@H](C)C4=CC(=O)CC[C@]4(C)[C@H]3CC[C@@]21C,2.91% (inactive),–
CC(O)C(=O)O (configuration not stated),11.1% (inactive),–
COc1cccc2c1C(=O)c1c(O)c3c(c(O)c1C2=O)C[C@@](O)(C(=O)CO)C[C@@H]3O[C@H]1C[C@H](N)[C@H](O)[C@H](C)O1,–,3160 nM (active)
O=C(O)CCCCC(=O)O,-0.343% (inactive),–
"Cc1c2oc3c(C)ccc(C(=O)N[C@@H]4C(=O)N[C@H](C(C)C)C(=O)N5CCC[C@H]5C(=O)N(C)CC(=O)N(C)[C@@H](C(C)C)C(=O)O[C@@H]4C)c3nc-2c(C(=O)N[C@@H]2C(=O)N[C@H](C(C)C)C(=O)N3CCC[C@H]3C(=O)N(C)CC(=O)N(C)[C@@H](C(C)C)C(=O)O[C@@H]2C)c(N)c1=O (I: T[dV]P[Sar][NMeV] / II: T[dV]P[Sar][NMeV]; ester I:1-I:C, II:1-II:C; linker I:N-II:N via Actinocin(9to1))",–,25.1 nM (active)
COc1cccc2c1C(=O)c1c(O)c3c(c(O)c1C2=O)C[C@@](O)(C(C)=O)C[C@@H]3O[C@H]1C[C@H](N)[C@H](O)[C@H](C)O1,–,12600 nM (active)

# Experiment: MultiTox-Fluor Cytotoxicity Assay - LYMP1-003 - Dead Cells (AID 961); also: nearly all actives have a fitted effect of over 70% in size;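 as to cytotoxicity (dead cells): 0% = DMSO and 100% = tetraoctylammonium bromide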
# Settings: LYMP1-003 lymphoblastoid cells, dead-cell protease fluorescence; series mostly up to 92.2 µM; cytotoxicity (dead cells): at the top concentration
# Method in brief: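 LYMP1-003 human lymphoblastoid cells (2500/well) exposed to compound 16 h at 37 C in complete medium; dead-cell protease read with bis-AAF-R110 fluorescence (Ex/Em 485/520) after 60 min at room temperature. Normalized to DMSO and 15 uM tetraoctylammonium bromide; AC50 from Hill fit.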
Structure (SMILES),cytotoxicity (dead cells),Potency
CC(=O)O[C@]1(C(C)=O)CC[C@H]2[C@@H]3C[C@H](C)C4=CC(=O)CC[C@]4(C)[C@H]3CC[C@@]21C,2.49% (inactive),–
C[C@]12CC[C@@H]3c4ccc(O)cc4CC[C@H]3[C@@H]1CC[C@@H]2O,27.8% (inactive),–
CC(O)C(=O)O (configuration not stated),-7.55% (inactive),–
COc1cccc2c1C(=O)c1c(O)c3c(c(O)c1C2=O)C[C@@](O)(C(=O)CO)C[C@@H]3O[C@H]1C[C@H](N)[C@H](O)[C@H](C)O1,–,6310 nM (active)
O=C(O)CCCCC(=O)O,-11.5% (inactive),–
"Cc1c2oc3c(C)ccc(C(=O)N[C@@H]4C(=O)N[C@H](C(C)C)C(=O)N5CCC[C@H]5C(=O)N(C)CC(=O)N(C)[C@@H](C(C)C)C(=O)O[C@@H]4C)c3nc-2c(C(=O)N[C@@H]2C(=O)N[C@H](C(C)C)C(=O)N3CCC[C@H]3C(=O)N(C)CC(=O)N(C)[C@@H](C(C)C)C(=O)O[C@@H]2C)c(N)c1=O (I: T[dV]P[Sar][NMeV] / II: T[dV]P[Sar][NMeV]; ester I:1-I:C, II:1-II:C; linker I:N-II:N via Actinocin(9to1))",–,50.1 nM (active)
COc1cccc2c1C(=O)c1c(O)c3c(c(O)c1C2=O)C[C@@](O)(C(C)=O)C[C@@H]3O[C@H]1C[C@H](N)[C@H](O)[C@H](C)O1,–,1000 nM (active)

# Experiment: MultiTox-Fluor Cytotoxicity Assay - LYMP1-003 - Live Cells (AID 962);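 as to activity change, negative = fewer live cells: 0% = DMSO only and full loss = 92 µM tetraoctylammonium bromide; cytotoxic hits lower the live-cell protease signal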
# Settings: LYMP1-003 lymphoblastoid cells, MultiTox-Fluor live-cell protease fluorescence; series mostly up to 92.2 µM; activity change, negative = fewer live cells: at the top concentration
# Method in brief: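 Live-cell protease activity (GF-AFC substrate, 405/510 nm, 60 min at room temperature) after 16 h, 37 C compound exposure of human lymphoblastoid LYMP1-003 cells; concentration-response fitted to the Hill equation for AC50.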
Structure (SMILES),"activity change, negative = fewer live cells",Potency
Oc1ccc(Cl)cc1Sc1cc(Cl)ccc1O,-35.7% (inactive),–
CC(=O)O[C@]1(C(C)=O)CC[C@H]2[C@@H]3C[C@H](C)C4=CC(=O)CC[C@]4(C)[C@H]3CC[C@@]21C,-7.2% (inactive),–
C[C@]12CC[C@@H]3c4ccc(O)cc4CC[C@H]3[C@@H]1CC[C@@H]2O,-3.88% (inactive),–
CC(O)C(=O)O (configuration not stated),-4.29% (inactive),–
COc1cccc2c1C(=O)c1c(O)c3c(c(O)c1C2=O)C[C@@](O)(C(=O)CO)C[C@@H]3O[C@H]1C[C@H](N)[C@H](O)[C@H](C)O1,–,794 nM (active)
O=C(O)CCCCC(=O)O,-4.91% (inactive),–
COc1cccc2c1C(=O)c1c(O)c3c(c(O)c1C2=O)C[C@@](O)(C(C)=O)C[C@@H]3O[C@H]1C[C@H](N)[C@H](O)[C@H](C)O1,–,501 nM (active)

# Experiment: Cell Viability - LYMP1-003 - Assay at 24 hr (AID 963);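 as to viability change, negative = cytotoxic: plate controls were DMSO only for no effect and tetraoctylammonium bromide positive control for full effect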
# Settings: LYMP1-003 lymphoblastoid cell viability; series mostly up to 92.2 µM; viability change, negative = cytotoxic: at the top concentration
# Method in brief: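 Concentration-response qHTS: ATP loss measured by CellTiter-Glo luminescence after 24 h compound exposure at 37 C. Cells were LYMP1-003 human lymphoblastoid, 2500 per well. AC50 derived via standard Hill equation modeling.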
Structure (SMILES),"viability change, negative = cytotoxic",Potency
CC(=O)O[C@]1(C(C)=O)CC[C@H]2[C@@H]3C[C@H](C)C4=CC(=O)CC[C@]4(C)[C@H]3CC[C@@]21C,0.627% (inactive),–
C[C@]12CC[C@@H]3c4ccc(O)cc4CC[C@H]3[C@@H]1CC[C@@H]2O,-18.2% (inactive),–
CC(O)C(=O)O (configuration not stated),4.35% (inactive),–
COc1cccc2c1C(=O)c1c(O)c3c(c(O)c1C2=O)C[C@@](O)(C(=O)CO)C[C@@H]3O[C@H]1C[C@H](N)[C@H](O)[C@H](C)O1,–,1260 nM (active)
O=C(O)CCCCC(=O)O,-4.81% (inactive),–
COc1cccc2c1C(=O)c1c(O)c3c(c(O)c1C2=O)C[C@@](O)(C(C)=O)C[C@@H]3O[C@H]1C[C@H](N)[C@H](O)[C@H](C)O1,–,1000 nM (active)
